Reference: publication PMC7862700, “An all-to-all approach to the identification of sequence-specific readers for epigenetic DNA modifications on cytosine”

Legend:
Test in all cases: DAPPL (digital affinity profiling via proximity ligation, sequencing); 10 mM Tris-HCl pH 7.5, 50 mM NaCl, 1 mM DTT, 4% glycerol, room temperature, 30 min; GST-TFs on glutathione beads, 16-mer random dsDNA library, 0.1% formaldehyde crosslink after washing; high values mean tight binding
[1] = biological target: T1, FLI1 (Homo sapiens, UniProt Q01543 1-452); details: protein: recombinant; tags: N-terminal GST; dsDNA, one strand shown
T1 sequence: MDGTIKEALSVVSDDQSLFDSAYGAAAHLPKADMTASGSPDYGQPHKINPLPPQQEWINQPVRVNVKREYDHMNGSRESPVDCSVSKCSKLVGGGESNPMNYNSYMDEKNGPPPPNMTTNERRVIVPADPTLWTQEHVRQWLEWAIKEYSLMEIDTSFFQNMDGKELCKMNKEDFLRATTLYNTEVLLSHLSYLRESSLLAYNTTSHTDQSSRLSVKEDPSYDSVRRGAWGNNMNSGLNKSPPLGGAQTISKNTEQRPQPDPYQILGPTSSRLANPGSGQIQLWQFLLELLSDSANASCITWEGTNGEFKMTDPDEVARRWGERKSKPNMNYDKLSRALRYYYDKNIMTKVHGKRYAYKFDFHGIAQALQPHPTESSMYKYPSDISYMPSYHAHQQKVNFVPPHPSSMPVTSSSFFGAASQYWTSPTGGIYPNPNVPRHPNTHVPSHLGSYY
In short: (§1)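 Human transcription factors fused to GST were expressed in yeast, captured on glutathione beads, given DNA barcodes and pooled with a GST-only negative control. Pools were incubated with 200 nmole of a 16-mer random double-stranded DNA library in Tris/NaCl/DTT/glycerol buffer at room temperature for 30 min. They were then washed, crosslinked with 0.1% formaldehyde, proximity-ligated (BsaI/T4 ligase, 1 h, 37 °C), PCR-amplified and sequenced on an Illumina NextSeq500. Binding signal is each 6-mer's read frequency for a factor divided by its frequency for the GST control.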

[2] = biological target: T2, ELK1 (Homo sapiens, UniProt P19419 1-428); details: protein: recombinant; tags: N-terminal GST; dsDNA, one strand shown
T2 sequence: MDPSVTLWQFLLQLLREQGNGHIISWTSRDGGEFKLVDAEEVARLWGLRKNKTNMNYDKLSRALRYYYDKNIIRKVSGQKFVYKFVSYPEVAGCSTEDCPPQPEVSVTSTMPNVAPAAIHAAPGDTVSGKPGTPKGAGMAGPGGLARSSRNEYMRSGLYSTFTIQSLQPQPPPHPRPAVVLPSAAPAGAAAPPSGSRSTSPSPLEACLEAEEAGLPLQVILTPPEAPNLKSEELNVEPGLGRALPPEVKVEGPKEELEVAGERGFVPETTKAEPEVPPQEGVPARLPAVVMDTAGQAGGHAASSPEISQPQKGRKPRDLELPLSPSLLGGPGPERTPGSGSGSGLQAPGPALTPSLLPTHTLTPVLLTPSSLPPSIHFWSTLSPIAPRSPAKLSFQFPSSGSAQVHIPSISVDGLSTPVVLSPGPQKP
In short: as §1

[3] = biological target: T3, GABPA (Homo sapiens, UniProt Q06546 1-454); details: protein: recombinant; tags: N-terminal GST; dsDNA, one strand shown
T3 sequence: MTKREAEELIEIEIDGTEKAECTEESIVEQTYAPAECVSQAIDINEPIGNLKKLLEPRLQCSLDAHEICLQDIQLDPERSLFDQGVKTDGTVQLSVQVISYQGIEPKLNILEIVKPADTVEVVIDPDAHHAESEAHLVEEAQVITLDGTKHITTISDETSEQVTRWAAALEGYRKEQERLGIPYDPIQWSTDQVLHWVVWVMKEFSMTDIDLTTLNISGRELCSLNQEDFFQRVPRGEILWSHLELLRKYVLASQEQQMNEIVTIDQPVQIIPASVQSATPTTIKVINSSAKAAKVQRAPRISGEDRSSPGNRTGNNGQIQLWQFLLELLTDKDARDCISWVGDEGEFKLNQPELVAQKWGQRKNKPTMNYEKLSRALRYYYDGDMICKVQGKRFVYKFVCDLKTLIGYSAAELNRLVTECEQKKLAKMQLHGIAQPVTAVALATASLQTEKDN
In short: as §1

[4] = biological target: T4, ERG (Homo sapiens, UniProt P11308 1-479); details: protein: recombinant; tags: N-terminal GST; dsDNA, one strand shown
T4 sequence: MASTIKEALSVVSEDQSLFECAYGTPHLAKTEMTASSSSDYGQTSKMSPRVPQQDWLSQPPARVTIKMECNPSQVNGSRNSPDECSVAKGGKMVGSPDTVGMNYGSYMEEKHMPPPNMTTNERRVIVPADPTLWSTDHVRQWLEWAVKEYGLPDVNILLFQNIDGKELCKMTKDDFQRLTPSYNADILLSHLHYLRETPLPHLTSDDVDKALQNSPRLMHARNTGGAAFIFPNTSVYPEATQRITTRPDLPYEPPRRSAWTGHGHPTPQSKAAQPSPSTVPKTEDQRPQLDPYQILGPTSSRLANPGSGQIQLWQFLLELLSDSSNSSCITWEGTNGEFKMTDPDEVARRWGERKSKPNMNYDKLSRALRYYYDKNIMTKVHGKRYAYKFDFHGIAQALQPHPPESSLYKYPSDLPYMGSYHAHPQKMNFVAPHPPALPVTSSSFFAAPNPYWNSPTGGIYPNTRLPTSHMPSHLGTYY
In short: as §1

[5] = biological target: ELF1 (Homo sapiens, UniProt P32519 1-619); details: protein: recombinant; tags: N-terminal GST; dsDNA, one strand shown
Sequence of ELF1 (P32519 whole entry): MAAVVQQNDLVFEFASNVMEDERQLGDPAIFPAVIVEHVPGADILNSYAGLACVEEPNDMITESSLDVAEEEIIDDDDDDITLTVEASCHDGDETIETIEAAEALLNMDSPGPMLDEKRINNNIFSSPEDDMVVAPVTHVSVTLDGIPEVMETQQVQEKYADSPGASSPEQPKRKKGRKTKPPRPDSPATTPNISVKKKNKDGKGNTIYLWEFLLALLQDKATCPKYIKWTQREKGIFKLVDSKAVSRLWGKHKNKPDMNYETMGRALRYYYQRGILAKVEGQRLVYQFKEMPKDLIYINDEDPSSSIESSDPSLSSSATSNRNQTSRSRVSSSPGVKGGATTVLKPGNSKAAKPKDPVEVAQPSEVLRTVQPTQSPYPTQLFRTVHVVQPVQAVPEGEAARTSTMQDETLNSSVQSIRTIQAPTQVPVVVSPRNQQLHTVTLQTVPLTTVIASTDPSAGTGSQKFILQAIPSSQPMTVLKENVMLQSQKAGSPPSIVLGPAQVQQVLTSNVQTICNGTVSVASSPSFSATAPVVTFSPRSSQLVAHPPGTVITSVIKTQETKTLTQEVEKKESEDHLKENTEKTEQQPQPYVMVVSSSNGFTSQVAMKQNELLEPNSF
In short: as §1

[6] = biological target: T5, EHF (Homo sapiens, UniProt Q9NZC4 1-300); details: protein: recombinant; tags: N-terminal GST; dsDNA, one strand shown
T5 sequence: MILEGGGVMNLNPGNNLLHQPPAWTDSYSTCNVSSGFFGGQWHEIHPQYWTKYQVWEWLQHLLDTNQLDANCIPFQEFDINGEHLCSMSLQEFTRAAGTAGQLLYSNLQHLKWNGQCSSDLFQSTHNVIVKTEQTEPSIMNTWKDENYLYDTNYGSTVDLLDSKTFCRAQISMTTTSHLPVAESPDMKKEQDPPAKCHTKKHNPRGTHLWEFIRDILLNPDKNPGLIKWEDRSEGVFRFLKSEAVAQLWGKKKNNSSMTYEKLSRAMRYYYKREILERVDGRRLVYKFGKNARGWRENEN
In short: as §1

[7] = biological target: SPI1 (Homo sapiens, UniProt P17947 1-270); details: protein: recombinant; tags: N-terminal GST; dsDNA, one strand shown
In short: as §1

[8] = biological target: SPIB (Homo sapiens, UniProt Q01892 1-262); details: protein: recombinant; tags: N-terminal GST; dsDNA, one strand shown
Sequence of SPIB (Q01892 whole entry): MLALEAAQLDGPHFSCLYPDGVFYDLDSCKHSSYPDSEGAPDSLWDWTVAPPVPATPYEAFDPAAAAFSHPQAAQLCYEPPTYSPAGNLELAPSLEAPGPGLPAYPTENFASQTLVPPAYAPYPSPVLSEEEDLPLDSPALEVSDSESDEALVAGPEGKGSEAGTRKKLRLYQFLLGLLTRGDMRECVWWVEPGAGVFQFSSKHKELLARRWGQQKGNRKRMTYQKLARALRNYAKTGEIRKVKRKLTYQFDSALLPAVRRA
In short: as §1

[9] = biological target: T6, ELK3 (Homo sapiens, UniProt P41970 1-407); details: protein: recombinant; tags: N-terminal GST; dsDNA, one strand shown
T6 sequence: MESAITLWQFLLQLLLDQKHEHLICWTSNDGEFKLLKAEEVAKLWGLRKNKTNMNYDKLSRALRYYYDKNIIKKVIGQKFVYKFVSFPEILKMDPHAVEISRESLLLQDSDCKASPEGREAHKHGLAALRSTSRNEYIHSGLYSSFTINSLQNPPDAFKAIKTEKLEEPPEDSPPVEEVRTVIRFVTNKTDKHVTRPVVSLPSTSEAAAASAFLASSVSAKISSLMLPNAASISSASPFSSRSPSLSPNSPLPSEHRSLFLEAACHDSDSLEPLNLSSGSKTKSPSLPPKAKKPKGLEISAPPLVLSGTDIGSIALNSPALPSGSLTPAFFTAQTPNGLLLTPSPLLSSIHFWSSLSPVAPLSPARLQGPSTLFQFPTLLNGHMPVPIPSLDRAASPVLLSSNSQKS
In short: as §1

[10] = biological target: T7, FEV (Homo sapiens, UniProt Q99581 1-238); details: protein: recombinant; tags: N-terminal GST; dsDNA, one strand shown
T7 sequence: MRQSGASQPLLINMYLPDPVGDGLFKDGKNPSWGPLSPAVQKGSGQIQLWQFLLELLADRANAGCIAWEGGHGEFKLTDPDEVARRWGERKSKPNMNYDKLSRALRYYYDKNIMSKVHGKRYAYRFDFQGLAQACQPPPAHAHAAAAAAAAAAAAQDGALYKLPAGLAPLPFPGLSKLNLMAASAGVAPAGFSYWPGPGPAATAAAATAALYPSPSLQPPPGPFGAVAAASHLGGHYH
In short: as §1

[11] = biological target: ETV5 (Homo sapiens, UniProt P41161 1-510); details: protein: recombinant; tags: N-terminal GST; dsDNA, one strand shown
Sequence of ETV5 (P41161 whole entry): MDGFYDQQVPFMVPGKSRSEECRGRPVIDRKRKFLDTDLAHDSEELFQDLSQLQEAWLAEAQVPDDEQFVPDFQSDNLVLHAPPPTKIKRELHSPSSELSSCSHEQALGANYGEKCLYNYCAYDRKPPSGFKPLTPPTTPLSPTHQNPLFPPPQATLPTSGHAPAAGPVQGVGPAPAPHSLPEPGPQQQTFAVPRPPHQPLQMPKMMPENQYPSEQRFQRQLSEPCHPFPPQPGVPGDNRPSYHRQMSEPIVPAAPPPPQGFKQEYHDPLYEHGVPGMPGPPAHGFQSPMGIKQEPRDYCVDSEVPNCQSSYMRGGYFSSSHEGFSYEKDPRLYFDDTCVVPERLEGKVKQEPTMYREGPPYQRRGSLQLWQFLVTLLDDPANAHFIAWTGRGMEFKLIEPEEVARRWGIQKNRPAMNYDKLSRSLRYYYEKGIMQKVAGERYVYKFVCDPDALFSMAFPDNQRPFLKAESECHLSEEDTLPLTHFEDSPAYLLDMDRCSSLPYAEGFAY
In short: as §1

[12] = biological target: HSF1 (Homo sapiens, UniProt Q00613 1-529); details: protein: recombinant; tags: N-terminal GST; chain copies: 3; dsDNA, one strand shown
Sequence of HSF1 (Q00613 whole entry): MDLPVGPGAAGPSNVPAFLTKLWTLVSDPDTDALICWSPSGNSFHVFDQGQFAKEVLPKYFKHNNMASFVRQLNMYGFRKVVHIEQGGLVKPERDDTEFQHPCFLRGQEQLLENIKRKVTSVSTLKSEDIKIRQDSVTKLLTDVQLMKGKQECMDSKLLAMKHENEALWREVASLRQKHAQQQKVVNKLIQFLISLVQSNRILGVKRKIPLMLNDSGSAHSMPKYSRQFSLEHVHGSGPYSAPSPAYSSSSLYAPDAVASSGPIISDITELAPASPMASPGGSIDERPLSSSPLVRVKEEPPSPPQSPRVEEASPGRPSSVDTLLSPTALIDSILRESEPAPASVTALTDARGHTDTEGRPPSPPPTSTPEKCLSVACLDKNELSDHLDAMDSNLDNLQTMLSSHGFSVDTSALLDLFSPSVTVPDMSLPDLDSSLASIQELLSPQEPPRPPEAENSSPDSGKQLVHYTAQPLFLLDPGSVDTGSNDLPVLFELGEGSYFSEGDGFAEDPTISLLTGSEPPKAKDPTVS
In short: as §1

[13] = biological target: T8, SPIC (Homo sapiens, UniProt Q8N5J4 1-248); details: protein: recombinant; tags: N-terminal GST; dsDNA, one strand shown
T8 sequence: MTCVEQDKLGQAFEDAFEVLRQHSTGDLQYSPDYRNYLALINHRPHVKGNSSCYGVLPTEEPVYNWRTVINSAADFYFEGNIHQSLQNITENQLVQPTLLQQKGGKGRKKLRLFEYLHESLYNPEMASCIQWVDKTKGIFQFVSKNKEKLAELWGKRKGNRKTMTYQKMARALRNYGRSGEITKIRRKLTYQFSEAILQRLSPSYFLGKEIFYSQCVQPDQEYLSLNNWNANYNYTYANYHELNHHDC
In short: as §1

[14] = biological target: ELF4 (Homo sapiens, UniProt Q99607 1-663); details: protein: recombinant; tags: N-terminal GST; dsDNA, one strand shown
Sequence of ELF4 (Q99607 whole entry): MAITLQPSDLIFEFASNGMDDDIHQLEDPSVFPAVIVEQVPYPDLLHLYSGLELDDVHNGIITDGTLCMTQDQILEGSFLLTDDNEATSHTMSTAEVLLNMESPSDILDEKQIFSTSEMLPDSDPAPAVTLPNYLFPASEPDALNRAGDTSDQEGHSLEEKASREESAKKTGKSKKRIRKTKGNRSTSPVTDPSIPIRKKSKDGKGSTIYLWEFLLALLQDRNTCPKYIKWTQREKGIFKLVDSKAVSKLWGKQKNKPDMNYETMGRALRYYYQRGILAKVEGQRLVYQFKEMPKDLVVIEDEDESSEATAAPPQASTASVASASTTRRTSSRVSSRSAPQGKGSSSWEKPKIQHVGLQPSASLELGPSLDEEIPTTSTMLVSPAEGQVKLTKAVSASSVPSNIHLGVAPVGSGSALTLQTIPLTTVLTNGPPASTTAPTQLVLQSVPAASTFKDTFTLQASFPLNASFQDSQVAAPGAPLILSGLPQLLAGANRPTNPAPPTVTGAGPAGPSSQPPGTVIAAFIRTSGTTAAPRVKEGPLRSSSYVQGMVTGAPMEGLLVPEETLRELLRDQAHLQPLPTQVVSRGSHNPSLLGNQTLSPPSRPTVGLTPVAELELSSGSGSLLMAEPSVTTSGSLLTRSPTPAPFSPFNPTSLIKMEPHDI
In short: as §1

[15] = biological target: T9, ELK4 (Homo sapiens, UniProt P28324-2 1-405); details: protein: recombinant; tags: N-terminal GST; dsDNA, one strand shown
T9 sequence: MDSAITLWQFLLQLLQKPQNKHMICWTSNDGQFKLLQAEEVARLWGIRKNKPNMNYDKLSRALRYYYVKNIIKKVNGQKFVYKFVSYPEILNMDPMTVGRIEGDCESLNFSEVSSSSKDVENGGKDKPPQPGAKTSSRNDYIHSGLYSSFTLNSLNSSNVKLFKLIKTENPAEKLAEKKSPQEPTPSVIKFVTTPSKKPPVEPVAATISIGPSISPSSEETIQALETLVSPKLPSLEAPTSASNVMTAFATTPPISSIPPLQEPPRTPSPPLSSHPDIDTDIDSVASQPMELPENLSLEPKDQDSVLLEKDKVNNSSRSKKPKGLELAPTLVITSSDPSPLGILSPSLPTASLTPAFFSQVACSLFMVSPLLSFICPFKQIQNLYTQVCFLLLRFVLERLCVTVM
In short: as §1

[16] = biological target: T10, ETV2 (Homo sapiens, UniProt O00321 1-342); details: protein: recombinant; tags: N-terminal GST; dsDNA, one strand shown
T10 sequence: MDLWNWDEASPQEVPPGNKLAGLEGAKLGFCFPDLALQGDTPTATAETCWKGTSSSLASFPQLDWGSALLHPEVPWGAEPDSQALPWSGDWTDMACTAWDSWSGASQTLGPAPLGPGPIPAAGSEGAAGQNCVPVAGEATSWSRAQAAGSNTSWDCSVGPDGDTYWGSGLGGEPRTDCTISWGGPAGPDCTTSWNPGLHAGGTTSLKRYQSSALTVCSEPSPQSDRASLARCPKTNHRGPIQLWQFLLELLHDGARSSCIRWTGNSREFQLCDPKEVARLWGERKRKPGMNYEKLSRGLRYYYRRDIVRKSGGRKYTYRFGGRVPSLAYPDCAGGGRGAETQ
In short: as §1

[17] = biological target: T11, ELF3 (Homo sapiens, UniProt P78545 1-371); details: protein: recombinant; tags: N-terminal GST; dsDNA, one strand shown
T11 sequence: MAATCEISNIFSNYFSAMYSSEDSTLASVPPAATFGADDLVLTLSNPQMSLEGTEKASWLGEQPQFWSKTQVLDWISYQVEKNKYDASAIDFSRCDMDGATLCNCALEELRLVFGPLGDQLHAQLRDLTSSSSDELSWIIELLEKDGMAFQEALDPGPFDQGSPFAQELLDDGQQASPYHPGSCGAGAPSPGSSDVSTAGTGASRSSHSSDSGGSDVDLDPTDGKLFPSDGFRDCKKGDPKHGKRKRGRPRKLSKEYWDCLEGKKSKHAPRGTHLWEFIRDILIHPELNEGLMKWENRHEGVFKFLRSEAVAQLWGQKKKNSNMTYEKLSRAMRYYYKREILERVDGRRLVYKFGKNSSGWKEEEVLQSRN
In short: as §1

[18] = biological target: CRX (Homo sapiens, UniProt O43186 1-299); details: protein: recombinant; tags: N-terminal GST; dsDNA, one strand shown
Sequence of CRX (O43186 whole entry): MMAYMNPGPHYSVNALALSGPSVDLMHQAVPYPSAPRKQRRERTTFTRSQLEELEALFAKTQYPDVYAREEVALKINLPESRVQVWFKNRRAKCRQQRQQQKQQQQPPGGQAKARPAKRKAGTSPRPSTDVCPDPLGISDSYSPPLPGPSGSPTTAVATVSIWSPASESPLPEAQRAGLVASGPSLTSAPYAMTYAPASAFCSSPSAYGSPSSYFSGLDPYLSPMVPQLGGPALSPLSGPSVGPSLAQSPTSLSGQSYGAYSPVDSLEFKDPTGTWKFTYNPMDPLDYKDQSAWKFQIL
In short: as §1

[19] = biological target: ETV1 (Homo sapiens, UniProt P50549 1-477); details: protein: recombinant; tags: N-terminal GST; dsDNA, one strand shown
Sequence of ETV1 (P50549 whole entry): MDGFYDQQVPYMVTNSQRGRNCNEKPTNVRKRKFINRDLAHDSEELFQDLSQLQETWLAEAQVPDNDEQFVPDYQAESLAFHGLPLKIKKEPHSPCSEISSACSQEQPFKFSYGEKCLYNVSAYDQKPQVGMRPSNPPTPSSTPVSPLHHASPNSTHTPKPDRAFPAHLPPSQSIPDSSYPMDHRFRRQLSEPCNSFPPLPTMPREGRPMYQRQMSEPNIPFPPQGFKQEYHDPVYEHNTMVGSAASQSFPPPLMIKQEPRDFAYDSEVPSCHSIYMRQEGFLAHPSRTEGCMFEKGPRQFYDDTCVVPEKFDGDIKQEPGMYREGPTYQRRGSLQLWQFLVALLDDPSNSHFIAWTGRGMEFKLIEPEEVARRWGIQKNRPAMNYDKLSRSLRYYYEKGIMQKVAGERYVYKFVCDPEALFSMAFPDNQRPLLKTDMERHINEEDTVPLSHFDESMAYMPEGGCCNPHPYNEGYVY
In short: as §1

CCCAAT was tested, and the binding signal [1] was 1.23 fold enrichment (6-mer frequency, TF over GST control), the binding signal [2] was 1.29 fold enrichment (6-mer frequency, TF over GST control) and the binding signal [3] was 1.35 fold enrichment (6-mer frequency, TF over GST control). For the same sequence, the binding signal [4] was 1.24 fold enrichment (6-mer frequency, TF over GST control), the binding signal [5] was 1.29 fold enrichment (6-mer frequency, TF over GST control) and the binding signal [6] was 1.22 fold enrichment (6-mer frequency, TF over GST control). For the same sequence, the binding signal [7] was 1.28 fold enrichment (6-mer frequency, TF over GST control), the binding signal [8] was 1.21 fold enrichment (6-mer frequency, TF over GST control) and the binding signal [9] was 1.22 fold enrichment (6-mer frequency, TF over GST control). For the same sequence, the binding signal [10] was 1.27 fold enrichment (6-mer frequency, TF over GST control), the binding signal [11] was 1.34 fold enrichment (6-mer frequency, TF over GST control) and the binding signal [12] was 1.1 fold enrichment (6-mer frequency, TF over GST control). The binding signal [13] was 1.27 fold enrichment (6-mer frequency, TF over GST control), the binding signal [14] was 1.32 fold enrichment (6-mer frequency, TF over GST control) and the binding signal [15] was 1.24 fold enrichment (6-mer frequency, TF over GST control). The binding signal [16] was 1.3 fold enrichment (6-mer frequency, TF over GST control), the binding signal [17] was 1.32 fold enrichment (6-mer frequency, TF over GST control) and the binding signal [18] was 1.19 fold enrichment (6-mer frequency, TF over GST control). For the same sequence, the binding signal [19] was 1.19 fold enrichment (6-mer frequency, TF over GST control).
